Inconclusive results are not listed. Unmarked numbers belong to inactive results. Calls of active or inactive are those of the source. The call rests on the fitted dose curve; in most records, active means well fitted inhibition curve with a large enough effect; inconclusive means small, poorly fitted or top-dose-only effect, or effect the other way; inactive means flat fitted curve, though single readings scatter.
On the % scale 0 is the no-effect control and ±100 the full control effect; potency means the concentration at half of the fitted maximal effect.

This assay deals with D(1A) dopamine receptor (Homo sapiens) (UniProt P21728). Kind of assay: HTS Assay for Allosteric Agonists of the Human D1 Dopamine Receptor: Primary Screen for Antagonists (AID 488983). Further: nearly all actives have a fitted effect of over 65% in size. Particulars: D1 receptor cell assay, antagonist mode, qHTS titration; series mostly up to 41.8 µM; activity change, negative = inhibition: at the top concentration. The text has this: Dopamine receptors (DARs) are involved in the etiology and/or therapy of a number of neuropsychiatric and endocrine disorders. For instance, all receptor-based antiparkinsonian drugs work via stimulating the […] DAR subtype whereas all FDA-approved antipsychotic agents are antagonists of this receptor. […] There are three different types of allosteric modulators that we are seeking, two of which will stimulate or augment receptor signaling, allosteric agonists and potentiators, while the third, allosteric antagonists, will attenuate receptor signaling. The present primary screening assay measures compound agonism by tracking calcium flux in a […], inducible Hek293 Trex D1 cell line.
D(1A) dopamine receptor (Homo sapiens), sequence (P21728 whole entry, looked up): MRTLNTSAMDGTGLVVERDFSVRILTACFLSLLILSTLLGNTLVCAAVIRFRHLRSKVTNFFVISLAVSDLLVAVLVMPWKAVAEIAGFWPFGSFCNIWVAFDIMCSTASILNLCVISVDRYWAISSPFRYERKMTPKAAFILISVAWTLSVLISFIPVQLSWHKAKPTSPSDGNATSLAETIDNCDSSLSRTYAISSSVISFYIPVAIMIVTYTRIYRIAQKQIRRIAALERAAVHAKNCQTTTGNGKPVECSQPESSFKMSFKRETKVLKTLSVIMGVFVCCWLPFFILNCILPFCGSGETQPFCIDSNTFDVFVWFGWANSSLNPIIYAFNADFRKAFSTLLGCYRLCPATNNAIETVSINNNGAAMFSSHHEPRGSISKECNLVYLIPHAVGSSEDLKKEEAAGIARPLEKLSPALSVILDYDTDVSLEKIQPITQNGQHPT
Freshly passaged cells are plated in 1536 well black, clear bottom plates at a density of 4000 cells/well in 3 ul of complete media containing 1x tetracycline inducer. After an overnight incubation at 30 C in 5% CO2, cells are loaded with 2 ul of the no wash Calcium Assay Kit (ABD Bioquest) and incubated at room temperature for 30 to 90 minutes. A 10 cycle (1 second/cycle) baseline measurement is taken and then the FDSS online 1536 pintool delivers 23 nl of compound library (as well as dopamine controls) to the plate. The plate is measured for kinetically at 1 cycle/sec for 180 seconds and is considered to be the agonist portion of the assay (eg, compounds which activate a positive calcium response during this portion are flagged as potential agonists). Following the 180 second read, 1 ul of an EC80 of dopamine is delivered by an onboard pipette head. Measurements are taken kinetically for an additional 180 seconds.
In general terms: qHTS replaces the single test concentration by a dilution series.
Regarding `COc1ccc2c(c1)CCC1C2CC[C@@]2(C)C1CC[C@@H]2NCCCCCCN1C(=O)C=CC1=O` (stereo not given in full), the “activity change, negative = inhibition” value is 2.44%. Same read-out and setting: under `Clc1nccc2c1ccc1ccccc12` stands 26.5%. On the same count and under the same terms, for `NC(N)=N[C@@H](CCC(=O)O)C(=O)O` the value was -14.9%. For the compound `OC[C@H]1O[C@H](n2cnc3c(N[C@H]4CCC[C@@H]4O)ncnc32)[C@H](O)[C@@H]1O`, the “activity change, negative = inhibition” value was 4.74%. Still for that read-out and setting: under `CN(CC[C@@H](Oc1ccc(C(F)(F)F)cc1)c1ccccc1)CC(=O)O` stands 12.1%; under `O=c1[nH]c(=O)c2nc3ccccc3nc2[nH]1`, 2.59%; under `COc1cc(C(O)C(=O)O)ccc1O` (stereo not given), 0.943%. The same measure, in the same setting: under `NCCCNCCCCNCCCN` stands 5.73%; under `CC1CCN=C(N)S1` (stereo not given), 20.9%. The same measure, in the same setting: under `CCCCCCCCCC[Si](C)(C)CCC(=O)NC(Cc1ccc(C)cc1)c1ccccc1` (stereo not given) stands 3.64%. Consider `COc1ccc(CCN(C)CCc2ccc(OC)c(OC)c2)cc1OC`, for which the “activity change, negative = inhibition” value is -19.1%. Still for that read-out and setting: for `N=C(N)c1ccc(OCCCCCOc2ccc(C(=N)N)cc2)cc1` (tested in a mixture with another compound) the value was -15%. Same read-out and setting: for `O=C(O)/C=C/c1ccc(O)c(O)c1` the value was 9.63%; for `O=c1ccc2c(OCCCCc3ccccc3)c3ccoc3cc2o1`, 22.5%; for `COc1cc([C@@H]2c3cc4c(cc3[C@H](O)C3COC(=O)[C@@H]32)OCO4)cc(OC)c1OC` (stereo not given in full), -1.26%. On to `Cc1nc2n(c(=O)c1CCN1CCC(c3noc4cc(F)ccc34)CC1)CCCC2O` (stereo not given), for which the Potency was 1 µM (active).

Turning to `CO/N=C(\C(=O)N[C@@H]1C(=O)N2C(C(=O)O)=C(CSc3nc(=O)c(O)nn3C)CSC12)c1csc(N)n1` (stereo not given in full), the “activity change, negative = inhibition” value was 16.3%.

Consider `CCCCCCCCCCCCCCCCCCOC[C@H](COP(=O)([O-])OCC[N+](C)(C)C)OC`, for which the “activity change, negative = inhibition” value was -9.4%. Still for that read-out and setting: for `Cc1cc(Cn2cnc3c2C[C@@H](C(=O)O)N(C(=O)C(c2ccccc2)c2ccccc2)C3)ccc1N` the value was 0.849%. Turning to `Nc1ncnc2c1ncn2C1CCCC1`, the “activity change, negative = inhibition” value is 4.29%.

On to `COc1cc(C(O)CO)ccc1O` (stereo not given), for which the “activity change, negative = inhibition” value was 8.87%. The same measure, in the same setting: for `[N-]=[N+]=Nc1ccc(C(=O)CSC[C@H](NC(=O)CC[C@H](N)C(=O)O)C(=O)NCC(=O)O)cc1` the value was 0.865%. Still for that read-out and setting: for `C=C1C[C@@]23CC[C@H]4[C@@](C)(CCC[C@@]4(C)C(=O)O)[C@@H]2CC[C@]1(O)C3` the value was -0.0532%; for `COc1ccccc1N1CCN(CCCNc2c(C)c(=O)n(C)c(=O)n2C)CC1`, 20.5%; for `O=c1cc(O)cc(/C=C/c2ccc(O)c(O)c2)o1`, 9.18%. Still for that read-out and setting: under `CC(=O)C(C)=O` stands -7.59%; under `O=C(O)c1cccnc1C(=O)O`, 5.88%. Consider `CC(C)NC[C@H](O)COc1cccc2ccccc12`, for which the “activity change, negative = inhibition” value was -11.2%. On the same count and under the same terms, for `Cc1nc(N=Nc2cc(S(=O)(=O)O)c3cc([N+](=O)[O-])cc(S(=O)(=O)O)c3c2)c(COP(=O)(O)O)c(C=O)c1O` the value was -2.15%.

As to `NC(=O)c1cc[n+](CC2=C(C(=O)O)N3C(=O)[C@@H](NC(=O)[C@@H](c4ccccc4)S(=O)(=O)[O-])[C@H]3SC2)cc1`, the “activity change, negative = inhibition” value is 9.74%. Same read-out and setting: under `CN[C@H](CC(=O)O)C(=O)O` stands -0.979%; under `C[C@@]1(C2CCCC2)Cc2cc(OCC(=O)O)c(Cl)c(Cl)c2C1=O`, 7.32%; under `Oc1ccc(/C=C/c2ccc(/C=C/c3ccc(O)cc3)c(Br)c2)cc1`, 24.3%. On the same count and under the same terms, for `CCCCCCCC/C=C\CCCCCCCC(=O)NCCc1ccc(O)c(O)c1` the value was 26.5%; for `NC(N)=[N+]1CCc2ccccc2C1`, -6.35%. On to `O=c1ccn([C@@H]2O[C@H](COP(=O)(O)OP(=O)(O)O)[C@@H](O)[C@H]2O)c(=O)[nH]1`, for which the “activity change, negative = inhibition” value is 11.2%. The same measure, in the same setting: for `CC1CNCCN1S(=O)(=O)c1cccc2cnccc12` (stereo not given) the value was 11.3%; for `NC(C(=O)N[C@@H]1C(=O)N2C(C(=O)O)=C(Cl)CS[C@H]12)c1ccccc1` (stereo not given in full), 4.72%. For the compound `[Li+]`, the “activity change, negative = inhibition” value was 13.1%.

On to `COC(=O)C1=C(C)NC(C)=C([N+](=O)[O-])C1c1ccccc1C(F)(F)F` (stereo not given), for which the “activity change, negative = inhibition” value is -16.3%.

For the origin of these results see PubChem BioAssay (NCATS).
